Where “and” joins values, the source holds several entries; their conditions need not be identical. Identical values can stand only once. In all, about 5,500 compounds went through this assay and about 2,000 (36%) were called active. Roughly 18% stayed inconclusive and do not appear here. Rule as the data show it: active = normalized growth mostly below about 0.91 (no sharp cut-off); inconclusive = no clear call, values can overlap the other calls; inactive = mostly above about 0.92. The list shows a part of the results.
Assay: chemical genetic growth profiling, strain panel (AID 1159580);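 also: tested at 20 µM; growth read once vehicle control cultures reached saturation at 30 °C; 1 = growth at the plate median or of vehicle wells; lower values mean less growth of the strain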
Settings: S. cerevisiae deletion strains, growth OD

Measured: normalized growth

Cc1cc(C(C)(C)CC(C)(C)C)ccc1OCCOCC[N+](C)(C)Cc1ccccc1
active: locus YAL013W, strain DEP1, stronger effect = lower value 0.056 | locus YAL021C, strain ccr4, stronger effect = lower value 0.0621 | locus YAL026C, strain drs2, stronger effect = lower value 0.0577 | locus YAL030W, strain snc1, stronger effect = lower value 0.0548 | locus YBL061C, strain skt5, stronger effect = lower value 0.0577 | locus YBR009C, strain hhf1, stronger effect = lower value 0.0593 | locus YBR021W, strain FUR4, stronger effect = lower value 0.0884 | locus YBR023C, strain chs3, stronger effect = lower value 0.0588 | locus YBR171W, strain sec66, stronger effect = lower value 0.0729 | locus YBR229C, strain ROT2, stronger effect = lower value 0.0513 | locus YBR231C, strain swc5, stronger effect = lower value 0.0584 | locus YBR279W, strain paf1, stronger effect = lower value 0.0568 | locus YCL011C, strain gbp2, stronger effect = lower value 0.0539 | locus YCL016C, strain dcc1, stronger effect = lower value 0.0604 | locus YCL029C, strain bik1, stronger effect = lower value 0.0578 | locus YCL061C, strain MRC1, stronger effect = lower value 0.0639 | locus YCL069W, strain vba3, stronger effect = lower value 0.0588 | locus YCR088W, strain abp1, stronger effect = lower value 0.0592 | locus YDL005C, strain med2, stronger effect = lower value 0.0722 | locus YDL035C, strain GPR1, stronger effect = lower value 0.0517 | locus YDL040C, strain nat1, stronger effect = lower value 0.0573 | locus YDL074C, strain BRE1, stronger effect = lower value 0.0803 | locus YDL101C, strain DUN1, stronger effect = lower value 0.0608 | locus YDL134C, strain PPH21, stronger effect = lower value 0.0535 | locus YDL185W, strain tfp1, stronger effect = lower value 0.0735 | locus YDL192W, strain arf1, stronger effect = lower value 0.0575 | locus YDR001C, strain nth1, stronger effect = lower value 0.0561 | locus YDR069C, strain doa4, stronger effect = lower value 0.0594 | locus YDR101C, strain arx1, stronger effect = lower value 0.0572 | locus YDR137W, strain rgp1, stronger effect = lower value 0.0892 | locus YDR159W, strain sac3, stronger effect = lower value 0.0785 | locus YDR162C, strain NBP2, stronger effect = lower value 0.0508 | locus YDR195W, strain ref2 0.112 | locus YDR297W, strain sur2, stronger effect = lower value 0.0548 | locus YDR318W, strain mcm21, stronger effect = lower value 0.0609 | locus YDR334W, strain swr1, stronger effect = lower value 0.0602 | locus YDR335W, strain msn5, stronger effect = lower value 0.0584 | locus YDR388W, stronger effect = lower value 0.0542 | locus YDR392W, strain spt3, stronger effect = lower value 0.0691 | locus YDR502C, strain sam2, stronger effect = lower value 0.0626 | locus YEL003W, strain gim4, stronger effect = lower value 0.0521 | locus YEL037C, strain rad23, stronger effect = lower value 0.0554 | locus YEL061C, strain CIN8 (second series), stronger effect = lower value 0.0588 | locus YEL061C, strain CIN8, stronger effect = lower value 0.0504 | locus YER015W, strain faa2, stronger effect = lower value 0.0619 | locus YER016W, strain bim1, stronger effect = lower value 0.0588 | locus YER110C, stronger effect = lower value 0.0699 | locus YER111C, strain swi4, stronger effect = lower value 0.0695 | locus YER155C, strain BEM2 (second series), stronger effect = lower value 0.0851 | locus YER155C, strain BEM2, stronger effect = lower value 0.0684 | locus YER167W, strain BCK2, stronger effect = lower value 0.0531 | locus YFR010W, strain ubp6, stronger effect = lower value 0.0641 | locus YGL078C, strain dbp3, stronger effect = lower value 0.0843 | locus YGL086W, strain mad1, stronger effect = lower value 0.0561 | locus YGL167C, strain pmr1, stronger effect = lower value 0.0723 | locus YGL173C, strain kem1, stronger effect = lower value 0.0635 | locus YGL227W, strain vid30, stronger effect = lower value 0.0611 | locus YGL240W, strain doc1, stronger effect = lower value 0.0709 | locus YGL248W, strain PDE1, stronger effect = lower value 0.05 | locus YGL253W, strain hxk2, stronger effect = lower value 0.0523 | locus YGR135W, strain pre9, stronger effect = lower value 0.0617 | locus YGR252W, strain gcn5, stronger effect = lower value 0.165 | locus YHR013C, strain ard1, stronger effect = lower value 0.0989 | locus YHR027C, strain rpn1, stronger effect = lower value 0.0592 | locus YHR030C, strain SLT2, stronger effect = lower value 0.0522 and 0.101 | locus YHR079C, strain IRE1 (second series), stronger effect = lower value 0.0549 | locus YHR079C, strain IRE1, stronger effect = lower value 0.104 | locus YHR094C, strain hxt1, stronger effect = lower value 0.0561 | locus YHR129C, strain ARP1, stronger effect = lower value 0.0578 | locus YHR142W, strain chs7, stronger effect = lower value 0.072 | locus YHR200W, strain rpn10, stronger effect = lower value 0.0568 | locus YIL066C, strain RNR3, stronger effect = lower value 0.054 | locus YIL073C, strain SPO22, stronger effect = lower value 0.12 | locus YIL125W, strain kgd1, stronger effect = lower value 0.0749 | locus YIR030C, strain dcg1, stronger effect = lower value 0.0563 | locus YJL092W, strain hpr5, stronger effect = lower value 0.0568 | locus YJL095W, strain BCK1 (second series), stronger effect = lower value 0.0554 | locus YJL095W, strain BCK1, stronger effect = lower value 0.0585 and 0.103 | locus YJL115W, strain asf1, stronger effect = lower value 0.0691 | locus YJL129C, strain trk1, stronger effect = lower value 0.0794 | locus YJL134W, strain LCB3, stronger effect = lower value 0.0506 | locus YJL154C, strain vps35, stronger effect = lower value 0.0594 | locus YJL164C, strain tpk1, stronger effect = lower value 0.057 | locus YJL166W, strain qcr8, stronger effect = lower value 0.0596 | locus YJL168C, strain set2, stronger effect = lower value 0.0557 | locus YJL187C, strain SWE1 (second series), stronger effect = lower value 0.0514 | locus YJL187C, strain SWE1, stronger effect = lower value 0.0563 | locus YJR043C, strain POL32, stronger effect = lower value 0.0648 | locus YJR066W, strain TOR1, stronger effect = lower value 0.00362 | locus YKL009W, strain mrt4, stronger effect = lower value 0.213 | locus YKL068W, stronger effect = lower value 0.172 | locus YKL085W, strain MDH1 (second series), stronger effect = lower value 0.0866 | locus YKL085W, strain MDH1, stronger effect = lower value 0.0866 | locus YKL160W, strain elf1, stronger effect = lower value 0.0603 | locus YKR001C, strain vps1, stronger effect = lower value 0.0608 | locus YKR026C, strain gcn3, stronger effect = lower value 0.0637 | locus YKR091W, strain srl3, stronger effect = lower value 0.0576 | locus YLL001W, strain dnm1, stronger effect = lower value 0.0592 | locus YLL026W, stronger effect = lower value 0.056 | locus YLL041C, strain sdh2, stronger effect = lower value 0.0575 | locus YLR027C, strain aat2, stronger effect = lower value 0.0549 | locus YLR039C, strain RIC1, stronger effect = lower value 0.0893 | locus YLR058C, strain SHM2, stronger effect = lower value 0.052 | locus YLR102C, strain apc9, stronger effect = lower value 0.0571 | locus YLR113W, strain HOG1, stronger effect = lower value 0.119 | locus YLR221C, strain rsa3, stronger effect = lower value 0.0575 | locus YLR258W, strain gsy2, stronger effect = lower value 0.0566 | locus YLR262C, strain YPT6 (second series), stronger effect = lower value 0.0719 | locus YLR262C, strain YPT6, stronger effect = lower value 0.0979 | locus YLR268W, strain sec22, stronger effect = lower value 0.0813 | locus YLR320W, strain mms22, stronger effect = lower value 0.0724 | locus YLR330W, strain CHS5, stronger effect = lower value 0.0528 | locus YLR342W, strain FKS1 (second series), stronger effect = lower value 0.0706 | locus YLR342W, strain FKS1, stronger effect = lower value 0.0618 | locus YLR357W, strain rsc2, stronger effect = lower value 0.114 | locus YLR370C, strain arc18, stronger effect = lower value 0.0577 | locus YLR371W, strain rom2, stronger effect = lower value 0.0597 | locus YLR384C, strain iki3, stronger effect = lower value 0.0598 | locus YLR418C, strain cdc73, stronger effect = lower value 0.0929 | locus YML016C, strain PPZ1, stronger effect = lower value 0.0514 | locus YML032C, strain rad52, stronger effect = lower value 0.0687 | locus YML120C, strain ndi1, stronger effect = lower value 0.0557 | locus YML124C, strain tub3, stronger effect = lower value 0.0571 | locus YMR058W, strain fet3, stronger effect = lower value 0.0582 | locus YMR078C, strain ctf18, stronger effect = lower value 0.0671 | locus YMR125W, strain sto1, stronger effect = lower value 0.073 | locus YMR129W, stronger effect = lower value 0.0561 | locus YMR205C, strain PFK2, stronger effect = lower value 0.0818 | locus YMR223W, strain ubp8, stronger effect = lower value 0.0638 | locus YMR231W, strain pep5, stronger effect = lower value 0.0634 | locus YMR307W, strain GAS1, stronger effect = lower value 0.113 | locus YNL067W, strain RPL9B, stronger effect = lower value 0.051 | locus YNL071W, strain lat1, stronger effect = lower value 0.0592 | locus YNL153C, strain GIM3, stronger effect = lower value 0.0542 | locus YNL183C, strain NPR1, stronger effect = lower value 0.00188 | locus YNL209W, strain ssb2, stronger effect = lower value 0.0576 | locus YNL233W, strain BNI4, stronger effect = lower value 0.0574 | locus YNL248C, strain rpa49, stronger effect = lower value 0.0804 | locus YNL250W, strain rad50, stronger effect = lower value 0.109 | locus YNL271C, strain bni1, stronger effect = lower value 0.0656 | locus YNL298W, strain CLA4, stronger effect = lower value 0.0604 | locus YNL307C, strain MCK1, stronger effect = lower value 0.0681 | locus YNL322C, strain KRE1 (second series), stronger effect = lower value 0.0636 | locus YNR049C, strain mso1, stronger effect = lower value 0.0552 | locus YNR052C, strain pop2, stronger effect = lower value 0.0587 | locus YOL006C, strain TOP1, stronger effect = lower value 0.115 | locus YOL147C, strain pex11, stronger effect = lower value 0.0557 | locus YOR001W, strain rrp6, stronger effect = lower value 0.0651 | locus YOR061W, strain CKA2, stronger effect = lower value 0.0485 | locus YOR069W, strain VPS5, stronger effect = lower value 0.0867 | locus YOR070C, strain gyp1, stronger effect = lower value 0.0566 | locus YOR080W, strain dia2, stronger effect = lower value 0.0634 | locus YOR083W, strain WHI5, stronger effect = lower value 0.0581 | locus YOR106W, strain vam3, stronger effect = lower value 0.0627 | locus YOR136W, strain idh2, stronger effect = lower value 0.0687 | locus YOR144C, strain elg1, stronger effect = lower value 0.0552 | locus YOR184W, strain ser1, stronger effect = lower value 0.0763 | locus YOR231W, strain MKK1, stronger effect = lower value 0.103 | locus YOR265W, strain rbl2, stronger effect = lower value 0.055 | locus YOR270C, strain vph1, stronger effect = lower value 0.0945 | locus YOR290C, strain snf2, stronger effect = lower value 0.0584 | locus YOR316C, strain cot1, stronger effect = lower value 0.056 | locus YPL051W, strain arl3, stronger effect = lower value 0.0608 | locus YPL055C, strain LGE1, stronger effect = lower value 0.0718 | locus YPL078C, strain atp4, stronger effect = lower value 0.0619 | locus YPL106C, strain sse1, stronger effect = lower value 0.0907 | locus YPL240C, strain hsp82, stronger effect = lower value 0.057 | locus YPL256C, strain CLN2, stronger effect = lower value 0.105 | locus YPR119W, strain clb2, stronger effect = lower value 0.0584 | locus YPR141C, strain kar3, stronger effect = lower value 0.0826 | locus YPR163C, strain tif3, stronger effect = lower value 0.0658 | locus YPR167C, strain met16, stronger effect = lower value 0.059 | strain wtn01, stronger effect = lower value 0.0645

Reference: PubChem BioAssay AID1159580 (chemical genetic matrix, 2015)
